Twelve compounds from ChEMBL document CHEMBL2218924, “A broad activity screen in support of a chemogenomic map for kinase signalling research and drug discovery” (Biochem J, 2013) can be followed below.

Test [1] has as its target Interleukin-1 receptor-associated kinase 1 (Homo sapiens) (UniProt P51617). The settings on record: at 1 µM.
The target is the same in test [2]. The conditions noted are these: at 10 µM.
The target in test [3] is T1, Interleukin-1 receptor-associated kinase 4 (Homo sapiens) (UniProt Q9NWZ3).
T1 sequence (whole entry): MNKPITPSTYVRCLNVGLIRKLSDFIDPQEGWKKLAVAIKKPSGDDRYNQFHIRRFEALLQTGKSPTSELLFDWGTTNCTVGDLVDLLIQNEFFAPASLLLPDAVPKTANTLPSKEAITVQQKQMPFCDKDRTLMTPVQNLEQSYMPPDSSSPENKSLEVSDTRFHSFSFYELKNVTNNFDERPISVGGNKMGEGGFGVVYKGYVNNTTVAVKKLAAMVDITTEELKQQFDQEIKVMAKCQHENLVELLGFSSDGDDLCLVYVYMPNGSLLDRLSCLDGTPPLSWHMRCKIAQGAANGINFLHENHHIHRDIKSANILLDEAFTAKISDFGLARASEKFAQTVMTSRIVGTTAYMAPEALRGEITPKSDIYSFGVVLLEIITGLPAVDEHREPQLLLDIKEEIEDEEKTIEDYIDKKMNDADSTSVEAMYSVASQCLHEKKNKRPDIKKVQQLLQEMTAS
The conditions noted are these: at 1 µM.

The target of test [4] is T1, Interleukin-1 receptor-associated kinase 4 (Homo sapiens). The settings on record: at 10 µM.
Test [5] addresses Insulin receptor-related protein (Homo sapiens) (UniProt P14616). The conditions noted are these: at 1 µM.
Test [6] has the same target. The conditions noted are these: at 10 µM.
For test [7], the target named is T2, Tyrosine-protein kinase ITK/TSK (Homo sapiens) (UniProt Q08881).
T2 sequence (whole entry): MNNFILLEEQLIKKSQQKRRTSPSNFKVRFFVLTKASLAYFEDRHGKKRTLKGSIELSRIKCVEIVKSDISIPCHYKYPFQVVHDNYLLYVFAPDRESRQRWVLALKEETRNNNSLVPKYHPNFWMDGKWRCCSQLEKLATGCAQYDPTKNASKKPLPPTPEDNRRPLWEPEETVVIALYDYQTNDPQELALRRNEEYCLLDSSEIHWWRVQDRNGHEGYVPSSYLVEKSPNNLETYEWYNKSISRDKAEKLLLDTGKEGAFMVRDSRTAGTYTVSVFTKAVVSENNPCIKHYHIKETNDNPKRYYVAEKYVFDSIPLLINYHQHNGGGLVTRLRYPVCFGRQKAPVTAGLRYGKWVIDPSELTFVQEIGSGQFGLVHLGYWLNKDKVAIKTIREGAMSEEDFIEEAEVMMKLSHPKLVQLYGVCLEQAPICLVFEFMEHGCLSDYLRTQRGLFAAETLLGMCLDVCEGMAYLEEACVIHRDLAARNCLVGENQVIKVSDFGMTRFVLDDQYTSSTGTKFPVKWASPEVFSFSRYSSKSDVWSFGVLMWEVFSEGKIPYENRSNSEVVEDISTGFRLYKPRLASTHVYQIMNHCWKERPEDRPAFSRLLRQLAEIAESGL
The settings on record: at 1 µM.

The target in test [8] is T2, Tyrosine-protein kinase ITK/TSK (Homo sapiens). The settings on record: at 10 µM.
Test [9] has as its target Tyrosine-protein kinase JAK2 (Homo sapiens) (UniProt O60674). The conditions noted are these: at 1 µM.
For test [10] the target is unchanged. The settings on record: at 10 µM.
Test [11] deals with T3, Tyrosine-protein kinase JAK3 (Homo sapiens) (UniProt P52333).
T3 sequence (whole entry): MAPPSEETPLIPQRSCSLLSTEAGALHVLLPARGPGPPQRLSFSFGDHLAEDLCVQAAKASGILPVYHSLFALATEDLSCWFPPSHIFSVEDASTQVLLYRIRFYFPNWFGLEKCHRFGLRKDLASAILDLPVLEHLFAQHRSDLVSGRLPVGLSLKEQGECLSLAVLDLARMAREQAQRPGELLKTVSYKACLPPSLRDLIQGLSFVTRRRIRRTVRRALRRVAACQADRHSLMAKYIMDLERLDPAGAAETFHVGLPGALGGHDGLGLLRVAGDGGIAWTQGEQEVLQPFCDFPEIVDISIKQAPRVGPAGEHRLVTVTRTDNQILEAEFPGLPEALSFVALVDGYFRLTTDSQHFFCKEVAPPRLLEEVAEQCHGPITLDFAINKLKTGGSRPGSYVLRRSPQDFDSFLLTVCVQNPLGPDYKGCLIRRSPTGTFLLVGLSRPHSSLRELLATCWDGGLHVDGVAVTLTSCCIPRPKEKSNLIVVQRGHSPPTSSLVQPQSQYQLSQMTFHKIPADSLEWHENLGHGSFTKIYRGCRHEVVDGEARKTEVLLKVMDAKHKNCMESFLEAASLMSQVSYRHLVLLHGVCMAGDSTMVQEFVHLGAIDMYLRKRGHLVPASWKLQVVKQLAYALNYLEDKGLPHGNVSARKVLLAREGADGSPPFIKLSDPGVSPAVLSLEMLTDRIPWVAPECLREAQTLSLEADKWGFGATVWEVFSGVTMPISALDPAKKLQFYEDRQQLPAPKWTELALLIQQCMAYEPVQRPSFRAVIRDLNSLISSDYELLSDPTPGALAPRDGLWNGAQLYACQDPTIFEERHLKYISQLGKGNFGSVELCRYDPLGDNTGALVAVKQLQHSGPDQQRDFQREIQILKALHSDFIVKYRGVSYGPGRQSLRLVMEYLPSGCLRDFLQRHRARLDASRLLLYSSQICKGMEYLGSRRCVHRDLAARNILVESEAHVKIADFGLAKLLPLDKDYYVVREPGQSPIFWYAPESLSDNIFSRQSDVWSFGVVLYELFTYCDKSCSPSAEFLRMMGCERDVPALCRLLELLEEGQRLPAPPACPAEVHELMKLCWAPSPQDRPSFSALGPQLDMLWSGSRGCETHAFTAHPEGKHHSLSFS
The conditions noted are these: at 1 µM.

Test [12] has as its target T3, Tyrosine-protein kinase JAK3 (Homo sapiens). The conditions noted are these: at 10 µM.
Test [13] concerns the target Mitogen-activated protein kinase 8 (Homo sapiens) (UniProt P45983). The conditions noted are these: at 10 µM.
Test [14] has as its target Mitogen-activated protein kinase 9 (Homo sapiens) (UniProt P45984). The conditions noted are these: at 10 µM.
The target of test [15] is Mitogen-activated protein kinase 10 (Homo sapiens) (UniProt P53779). The settings on record: at 1 µM.
Sequence of Mitogen-activated protein kinase 10 (Homo sapiens) (P53779 whole entry): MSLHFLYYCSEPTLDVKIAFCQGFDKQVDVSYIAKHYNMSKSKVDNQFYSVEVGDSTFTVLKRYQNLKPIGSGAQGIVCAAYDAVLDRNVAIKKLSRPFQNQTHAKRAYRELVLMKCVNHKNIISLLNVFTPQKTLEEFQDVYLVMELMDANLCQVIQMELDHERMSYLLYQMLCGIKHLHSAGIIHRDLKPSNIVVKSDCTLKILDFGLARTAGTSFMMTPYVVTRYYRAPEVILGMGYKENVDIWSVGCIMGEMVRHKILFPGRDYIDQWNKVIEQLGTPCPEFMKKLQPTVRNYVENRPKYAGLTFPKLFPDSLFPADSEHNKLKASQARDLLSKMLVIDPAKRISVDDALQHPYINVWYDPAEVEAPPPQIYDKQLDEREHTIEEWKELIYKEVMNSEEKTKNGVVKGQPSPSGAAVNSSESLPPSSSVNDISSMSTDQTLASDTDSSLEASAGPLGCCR
Test [16] addresses Mitogen-activated protein kinase 9 (Homo sapiens) (UniProt P45984). The conditions noted are these: at 1 µM.
Test [17] deals with Mitogen-activated protein kinase 8 (Homo sapiens) (UniProt P45983). The conditions noted are these: at 1 µM.
Sequence of Mitogen-activated protein kinase 8 (Homo sapiens) (P45983 whole entry): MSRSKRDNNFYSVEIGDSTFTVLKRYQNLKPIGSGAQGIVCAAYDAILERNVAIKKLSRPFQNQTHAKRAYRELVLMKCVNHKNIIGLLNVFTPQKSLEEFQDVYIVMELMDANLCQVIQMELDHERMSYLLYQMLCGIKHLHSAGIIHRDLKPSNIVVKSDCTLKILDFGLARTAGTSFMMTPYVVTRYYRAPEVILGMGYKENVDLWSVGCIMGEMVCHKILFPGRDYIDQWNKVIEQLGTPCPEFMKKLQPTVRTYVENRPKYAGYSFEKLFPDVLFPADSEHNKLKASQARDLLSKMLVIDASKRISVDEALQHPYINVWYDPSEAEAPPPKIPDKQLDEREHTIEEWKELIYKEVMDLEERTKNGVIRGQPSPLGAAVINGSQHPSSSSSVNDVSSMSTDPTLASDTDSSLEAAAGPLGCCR

Sequence of Mitogen-activated protein kinase 9 (Homo sapiens) (P45984 whole entry, looked up): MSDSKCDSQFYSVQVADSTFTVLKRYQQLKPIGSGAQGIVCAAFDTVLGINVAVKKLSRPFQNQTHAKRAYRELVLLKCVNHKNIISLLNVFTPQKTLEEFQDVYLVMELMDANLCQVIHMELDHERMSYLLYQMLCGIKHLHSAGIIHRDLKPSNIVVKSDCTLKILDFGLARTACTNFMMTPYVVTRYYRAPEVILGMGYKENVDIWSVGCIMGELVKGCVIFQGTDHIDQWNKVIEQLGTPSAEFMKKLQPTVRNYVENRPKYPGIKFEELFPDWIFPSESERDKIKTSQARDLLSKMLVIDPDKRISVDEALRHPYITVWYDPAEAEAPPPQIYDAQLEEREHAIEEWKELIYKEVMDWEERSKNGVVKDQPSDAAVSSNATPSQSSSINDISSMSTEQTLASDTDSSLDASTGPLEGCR
Sequence of Tyrosine-protein kinase JAK2 (Homo sapiens) (O60674 whole entry): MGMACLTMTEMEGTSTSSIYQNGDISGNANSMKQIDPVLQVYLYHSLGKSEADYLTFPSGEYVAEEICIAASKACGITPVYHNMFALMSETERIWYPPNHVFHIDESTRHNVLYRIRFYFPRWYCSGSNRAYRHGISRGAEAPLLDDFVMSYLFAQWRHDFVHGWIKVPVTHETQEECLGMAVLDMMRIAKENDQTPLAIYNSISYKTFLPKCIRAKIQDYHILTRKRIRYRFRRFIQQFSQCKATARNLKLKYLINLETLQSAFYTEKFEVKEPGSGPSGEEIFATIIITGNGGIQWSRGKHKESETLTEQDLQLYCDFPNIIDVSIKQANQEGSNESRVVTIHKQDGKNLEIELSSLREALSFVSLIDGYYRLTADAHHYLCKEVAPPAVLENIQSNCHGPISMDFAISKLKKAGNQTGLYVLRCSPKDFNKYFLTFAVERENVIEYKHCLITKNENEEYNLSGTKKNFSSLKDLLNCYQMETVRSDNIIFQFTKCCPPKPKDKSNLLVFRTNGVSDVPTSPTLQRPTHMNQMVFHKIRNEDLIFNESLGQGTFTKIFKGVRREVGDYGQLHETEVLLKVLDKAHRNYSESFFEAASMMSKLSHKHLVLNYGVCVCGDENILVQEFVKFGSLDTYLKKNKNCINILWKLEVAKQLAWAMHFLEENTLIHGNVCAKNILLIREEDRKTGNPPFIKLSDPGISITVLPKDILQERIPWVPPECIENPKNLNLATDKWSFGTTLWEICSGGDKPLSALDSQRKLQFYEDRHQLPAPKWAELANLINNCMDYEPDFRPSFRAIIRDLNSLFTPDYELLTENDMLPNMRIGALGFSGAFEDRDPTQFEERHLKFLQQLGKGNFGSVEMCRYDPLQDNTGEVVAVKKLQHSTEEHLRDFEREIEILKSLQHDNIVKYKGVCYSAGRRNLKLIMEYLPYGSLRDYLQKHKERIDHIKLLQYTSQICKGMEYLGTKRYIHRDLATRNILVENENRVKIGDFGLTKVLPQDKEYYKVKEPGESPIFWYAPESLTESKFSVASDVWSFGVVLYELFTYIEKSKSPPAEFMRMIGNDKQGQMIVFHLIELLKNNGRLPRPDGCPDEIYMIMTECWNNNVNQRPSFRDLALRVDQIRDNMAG
Sequence of Insulin receptor-related protein (Homo sapiens) (P14616 27-742 limits assumed): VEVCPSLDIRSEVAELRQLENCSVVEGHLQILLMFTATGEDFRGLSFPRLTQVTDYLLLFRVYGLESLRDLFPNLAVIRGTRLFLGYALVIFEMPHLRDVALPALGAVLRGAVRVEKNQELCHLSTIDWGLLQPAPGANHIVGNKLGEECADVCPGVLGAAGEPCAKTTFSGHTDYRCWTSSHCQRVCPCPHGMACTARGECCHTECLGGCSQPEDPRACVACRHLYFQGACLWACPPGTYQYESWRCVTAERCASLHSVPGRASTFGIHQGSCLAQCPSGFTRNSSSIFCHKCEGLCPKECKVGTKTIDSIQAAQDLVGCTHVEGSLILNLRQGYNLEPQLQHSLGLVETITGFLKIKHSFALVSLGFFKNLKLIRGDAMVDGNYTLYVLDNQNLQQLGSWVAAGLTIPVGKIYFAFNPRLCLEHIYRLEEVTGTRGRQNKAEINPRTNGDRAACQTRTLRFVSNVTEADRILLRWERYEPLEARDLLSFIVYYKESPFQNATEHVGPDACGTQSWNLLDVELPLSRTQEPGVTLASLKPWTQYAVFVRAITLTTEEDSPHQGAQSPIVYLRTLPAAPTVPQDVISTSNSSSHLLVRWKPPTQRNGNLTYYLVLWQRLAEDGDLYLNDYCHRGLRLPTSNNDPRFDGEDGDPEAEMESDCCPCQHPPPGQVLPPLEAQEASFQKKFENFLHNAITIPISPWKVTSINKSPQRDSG
Sequence of Insulin receptor-related protein (Homo sapiens) (P14616 747-1297 limits assumed): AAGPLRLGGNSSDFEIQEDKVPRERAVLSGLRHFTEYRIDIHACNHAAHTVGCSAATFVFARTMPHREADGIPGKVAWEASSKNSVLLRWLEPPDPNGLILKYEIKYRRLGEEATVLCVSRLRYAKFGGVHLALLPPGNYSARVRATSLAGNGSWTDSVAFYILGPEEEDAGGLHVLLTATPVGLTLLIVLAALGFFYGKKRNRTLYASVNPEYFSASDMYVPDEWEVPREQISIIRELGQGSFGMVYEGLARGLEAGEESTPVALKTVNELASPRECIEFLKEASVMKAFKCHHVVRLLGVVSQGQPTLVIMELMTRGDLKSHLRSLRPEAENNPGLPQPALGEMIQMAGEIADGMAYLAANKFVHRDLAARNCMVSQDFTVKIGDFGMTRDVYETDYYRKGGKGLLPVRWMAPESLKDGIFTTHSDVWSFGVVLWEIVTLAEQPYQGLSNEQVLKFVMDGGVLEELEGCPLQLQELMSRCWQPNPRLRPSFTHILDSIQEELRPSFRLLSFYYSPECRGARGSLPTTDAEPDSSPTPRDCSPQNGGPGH
Sequence of Interleukin-1 receptor-associated kinase 1 (Homo sapiens) (P51617 whole entry, looked up): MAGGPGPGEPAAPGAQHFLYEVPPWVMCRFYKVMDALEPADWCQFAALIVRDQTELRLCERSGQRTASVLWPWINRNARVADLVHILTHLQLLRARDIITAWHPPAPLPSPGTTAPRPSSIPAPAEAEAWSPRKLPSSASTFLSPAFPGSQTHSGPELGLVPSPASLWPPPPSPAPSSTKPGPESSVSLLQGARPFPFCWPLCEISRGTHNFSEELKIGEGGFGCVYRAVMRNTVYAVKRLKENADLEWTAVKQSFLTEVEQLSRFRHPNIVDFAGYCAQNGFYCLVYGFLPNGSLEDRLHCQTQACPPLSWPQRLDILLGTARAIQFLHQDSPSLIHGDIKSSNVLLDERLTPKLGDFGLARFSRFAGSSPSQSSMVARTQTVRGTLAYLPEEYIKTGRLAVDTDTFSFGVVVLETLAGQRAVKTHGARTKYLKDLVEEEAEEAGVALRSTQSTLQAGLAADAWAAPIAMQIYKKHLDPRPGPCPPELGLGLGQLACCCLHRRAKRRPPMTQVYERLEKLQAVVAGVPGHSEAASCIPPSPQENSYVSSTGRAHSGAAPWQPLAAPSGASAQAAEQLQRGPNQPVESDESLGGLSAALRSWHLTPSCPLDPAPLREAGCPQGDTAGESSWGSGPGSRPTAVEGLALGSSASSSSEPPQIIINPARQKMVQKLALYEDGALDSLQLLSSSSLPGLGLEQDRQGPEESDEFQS

With `Cn1c2ccccc2c2c3c(c4c5ccccc5n(CCC#N)c4c21)CNC3=O`, the residual activity in test [1] was 47%; in test [2], 44%; in test [3], -1%; in test [4], 4%; in test [5] it was 69%; in test [6] it was 53%. Besides, the residual activity in test [7] was found to be 4%; in [8], 4%; in [9], 4%; in test [10], 3%; in test [11], 1%; in test [12] it was 2%. Also, the residual activity in test [13] amounted to 31%; in test [14], 73%; in test [15] it was 7%.

Regarding `Nc1nccc(-c2c(-c3ccc(F)cc3)ncn2C2CCNCC2)n1`, the residual activity in [5] came out at 140%; in test [11], 120%; in test [12] it was 118%; in [15] it was 69%.

As to `COc1ccc(-c2cnc3c(-c4ccsc4)cnn3c2)cc1`, the residual activity worked out at 98% in test [1]; 84% in test [2]; 124% in test [3]; 94% in test [4]; 92% in [12]; 100% in test [16]. In addition, the residual activity in test [14] came to 100%; in [15], 88%.

For the compound `Oc1cccc(-c2nc(N3CCOCC3)c3oc4ncccc4c3n2)c1`, the residual activity in [5] was determined as 128%; in [6] it was 84%; in test [13], 77%; in [15] it was 91%.

Regarding `COc1ccc(COc2ccc(Cc3cnc(N)nc3N)cc2OC)cc1`, the residual activity in test [1] stood at 76%; in [2], 67%; in [5], 137%; in test [6], 82%; in test [7], 100%; in test [8], 99%.

Take `Nc1nc(Nc2ccc(S(N)(=O)=O)cc2)nn1C(=O)c1c(F)cccc1F`: the residual activity in [2] was 43%; in [3], 96%; in test [4], 37%; in [5] it was 112%; in [6], 57%; in test [8], 40%. The residual activity in test [9] worked out at 11%; in [10], 0%; in test [11], 7%; in [12], 1%; in test [16], 102%; in [14], 48%. In test [15], the residual activity amounted to 51%.

Regarding `CC(C)N(CCC(=O)c1ccc2ccccc2c1)Cc1ccccc1`, the residual activity was 83% in test [1]; 77% in test [2]; 131% in test [5]; 82% in test [6]; 78% in test [11]; 45% in test [12]. The residual activity in test [13] came to 57%; in [14], 86%; in test [15], 80%.

Take `COc1ccc(Cl)cc1NC(=O)Nc1cc(C)nc2ccccc12`: the residual activity worked out at 96% in [1]; 100% in [2]; 124% in test [9]; 155% in test [10]; 145% in test [12]; 85% in test [15].

Consider `O=C(Nc1nc2ccccc2n1CCN1CCOCC1)c1cccc([N+](=O)[O-])c1`, for which the residual activity came to 11% in test [1]; 16% in [2]; 13% in test [3]; 15% in test [4]; 74% in test [7]; 52% in test [8]. Besides, the residual activity worked out at 24% in test [9], 40% in test [10], 85% in [11] and 69% in test [12].

Regarding `CCOc1nc(NC(=O)Cc2cc(OC)ccc2OC)cc(N)c1C#N`, the residual activity in test [3] is 81%; in [4], 81%; in [17] it was -16%; in [13], -6%; in test [16], -1%; in test [14], -11%. Also, in [15], the residual activity was -2%.

Consider `NC(=O)c1cccc(-c2cc(Nc3ccc(OC(F)(F)F)cc3)ncn2)c1`, for which the residual activity in test [1] is 95%; in test [2] it was 93%; in test [5] it was 139%; in test [6] it was 98%.

With `NC(=O)c1ccc(-c2nc(-c3ccc4c(c3)OCCO4)c(-c3ccccn3)[nH]2)cc1`, the residual activity in [4] was 97%; in test [5], 124%; in [17], 117%; in [13], 87%.
